In PubChem BioAssay AID2410 (Southern Research Specialized Biocontainment Screening …, 2010):
Hit rate of the full screen: of about 2,500 compounds, about 2,100 (84%) were called active.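 How the source made its calls: active means toxic compounds, whose cell viability fell below 70% of untreated control cells; inactive means the rest.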 So high a share suggests a set chosen from earlier hits. Only a sample is shown. Potency and affinity values are given separately.

Assay: viability of uninfected HEp-2 cells – cell-based, HTS, cytotoxicity control for RSV inhibitor project, dose response (AID 2410);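 further: cells exposed to compound for six days before readout; 100% = median signal of untreated cell control wells on each plate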
Details: HEp-2 viability, luminescence, cytotoxicity counter-screen; series mostly up to 50 µM; viability: at the top concentration

SMILES	viability
CCOc1cc(/C=N/O)cc(Br)c1OCc1ccc(Cl)cc1	95.8% (inactive)
COc1ccc(OC)c(-n2c(SCC(=O)NCc3ccco3)nnc2-c2c[nH]c3ccccc23)c1	70.7% (inactive)
O=c1[nH]c(/C=C2\C=Nc3ccccc32)c(O)n1Cc1ccccc1F	90.2% (inactive)
COc1ccc(-c2nc[nH]c2[N+](=O)[O-])cc1	94.2% (inactive)
C=CCN1C(=O)N(/C=C/C)c2cccc3cccc1c23	96.3% (inactive)
CCOC(=O)C1=C(C)N=c2s/c(=C/c3ccc(OCC(=O)O)c(OC)c3)c(=O)n2C1c1ccc(Cl)cc1 (stereo unspecified)	76.8% (inactive)
CCCC(c1nnnn1CC(=O)OCC)N(Cc1cc2c(C)cc(C)cc2[nH]c1=O)C1CCCC1 (stereo unspecified)	119% (inactive)
CC(=O)Nc1ccc2c(CSc3nnc(N)s3)cc(=O)oc2c1	120% (inactive)
COc1ccc(NC2c3ncccc3C(=O)N2Cc2cccs2)cc1 (stereo unspecified)	83.8% (inactive)
C=CCSc1nnc2nc3c(nn12)c1cc(C)ccc1n3CC=C	76.7% (inactive)
c1csc(-c2nn3c(Cn4cnc5ccccc54)nnc3s2)c1	85.1% (inactive)
O=C1c2ccccc2C(=O)N1CCCCN(C(=O)c1ccco1)c1ccc(Cl)cc1	72.2% (inactive)
NC(=O)N\N=C/C=C/C=C/c1ccc(F)cc1	72.2% (inactive)
CNC(=S)N/N=C(\C)c1cccc(C(F)(F)F)c1	94.9% (inactive)
Nc1ccc(C(=O)N/N=C2\CCCc3c2[nH]c2ccccc32)cc1	101% (inactive)
CCC(=O)N(CC(=O)Nc1sc(C)c(C)c1C(N)=O)C1CCCC1	88.8% (inactive)
COc1ccccc1CN1C[C@@H]2C[C@@H](c3ccc(C)c(C)c3)N3CCC[C@@]23C1=O	70.3% (inactive)
Cc1ccc(C(=O)N/C(=C\c2ccc(C(C)C)cc2)C(=O)NCCCN2CCOCC2)cc1	81.3% (inactive)
CCCC(=O)Nc1ccc(-c2nc3cc(C)c(C)cc3o2)cc1	75.3% (inactive)
Cc1ccc(-c2nc3cc(N)ccc3o2)c(C)c1	95.1% (inactive)
Cc1cc2nc(-c3ccc(NC(=O)C(C)C)cc3)oc2cc1C	81.2% (inactive)
O=C(c1ccc(F)cc1Cl)N(c1ccccn1)C1CCCCC1	71.9% (inactive)

SMILES	viability
c1csc(-c2nn3c(Cn4nnc5ccccc54)nnc3s2)c1	102% (inactive)
Cn1c(NCc2cc(Br)ccc2O)nc2ccccc21	91.3% (inactive)
COc1cc(C)c2occ(/C(C)=N\O)c2c1	98.9% (inactive)
COc1cc(/C=C(\C#N)c2nc3ccccc3s2)ccc1OCC(=O)Nc1ccccc1	101% (inactive)
O=C(Oc1ccc(-c2cnc3ccccc3n2)cc1)c1ccco1	95.7% (inactive)
OCCC1CN(Cc2cccn2-c2nccs2)CCN1CCc1ccccc1 (stereo unspecified)	76.8% (inactive)
CS(=O)(=O)c1ccc(Cl)c(NC(=O)c2ccc3ccccc3c2)c1	110% (inactive)
CCOC(=O)c1c(NC(=O)C2COc3ccccc3O2)sc2c1CC(C)(C)NC2(C)C (stereo unspecified)	84.5% (inactive)
O=C(Nc1ccccn1)C1COc2ccccc2O1 (stereo unspecified)	86% (inactive)
O=C(CCn1c(=O)c2ccccc2n(Cc2cc(=O)n3ccccc3n2)c1=O)NCc1ccco1	96.9% (inactive)
NC(=O)COc1ccc2c3c(c(=O)oc2c1)CCCCC3	79.8% (inactive)
CCOC(=O)c1c(C)oc2c1cc(O)c1ccccc12	74.8% (inactive)
Cn1c2ccccc2c2cc([N+](=O)[O-])ccc21	85.2% (inactive)
CC(=O)Cc1nsc(NC(=O)c2oc(-c3ccccc3Cl)cc2C)n1	73.8% (inactive)
Cc1ccc(NC(=O)c2ccc(NS(=O)(=O)c3cccc4cccnc34)cc2)cc1	72.4% (inactive)
Cn1c(=O)c2c3c(sc2n2cnnc12)CCC3	93.9% (inactive)
Cc1ccc(S(=O)(=O)N2CCC(C(=O)OCC(=O)N3CCCC3=O)CC2)cc1C	106% (inactive)
O=C(CNC(=O)c1ccco1)N=Nc1c(O)[nH]c2ccc([N+](=O)[O-])cc12	74.5% (inactive)
O=C(N=Nc1c(O)[nH]c2ccc([N+](=O)[O-])cc12)c1ccccc1[N+](=O)[O-]	74.4% (inactive)
COc1ccc(Cl)cc1NC(=O)C1(c2cccs2)CCOCC1	87.3% (inactive)
Cc1ccc(NC(=O)CN(C)S(=O)(=O)c2cccc3cccnc23)c(C)c1	87.6% (inactive)
COc1ccccc1CNC(=O)C1CCCN1S(=O)(=O)c1cccc2cccnc12 (stereo unspecified)	85.4% (inactive)

SMILES	viability
Cc1ccc(-c2csc3nc(C)n(N)c(=O)c23)o1	80% (inactive)
C=C(C)C(=O)Nc1cccc(C2=NOC3(C2)C[C@@H](C(N)=O)N(C(=O)c2ccc(OC)cc2)C3)c1 (stereo partly specified)	75.9% (inactive)
CCOC(=O)c1ccc2[nH]c3c(c2c1)CN(C)CC3	105% (inactive)
C/C(N)=C(/C#N)C(=O)COC(=O)c1cc2c(s1)CCCC2	113% (inactive)
CNS(=O)(=O)c1ccc(OC)c(-c2nnc3c4ccccc4c(C)nn23)c1	107% (inactive)
COc1ccc(C(C(=O)NC2CCCC2)N(C(=O)c2snc(C(N)=O)c2N)c2cc(C)ccc2OC)cc1OC (stereo unspecified)	88.9% (inactive)
C=C(C)Cn1c(N2CC(C)CC(C)C2)nc2c1c(=O)[nH]c(=O)n2C (stereo unspecified)	99.3% (inactive)
Brc1cccc(-c2nc(-c3ccncc3)no2)c1	82.8% (inactive)
CC(C)(C)c1cc(NC(=O)c2cc(F)c(F)c(F)c2F)no1	76.3% (inactive)
Cc1ccc(N2C=Nc3ccc(C)c4nc(C)cc2c34)cc1	73.6% (inactive)
CC1(C)CC(=O)C2=C(C1)OC(N)=C(C#N)C2C#Cc1ccccc1 (stereo unspecified)	102% (inactive)
O=C(O)c1cc(-c2ccc(/C=C3\NC(=O)N(c4ccc(Cl)cc4)C3=O)o2)ccc1Cl	87% (inactive)
CC(=O)Oc1cc(OC(C)=O)c2c(C)cc(=O)oc2c1	82.4% (inactive)
COc1cc(/C=N/O)cc(Br)c1OCc1cccc(Cl)c1	96.1% (inactive)
Cc1ccc(-n2c(=O)c3sccc3n(Cc3cc(=O)n4ccccc4n3)c2=O)cc1	94.5% (inactive)
COc1ccc(-n2c(SCC(=O)/C(C#N)=C(\C)N)nc3ccccc3c2=O)cc1OC	99% (inactive)
Nc1ccc(Sc2cc(Cl)nc(N)n2)cc1	104% (inactive)
CCC(=O)Nc1ccc(C(=O)OCC(=O)c2ccc(C)c([N+](=O)[O-])c2)cc1	76.5% (inactive)
Cc1ccc(OCC(=O)Nc2c[nH]c(=O)[nH]c2=O)cc1C	87.6% (inactive)
COc1ccc(C(=O)N2CC(c3ccc(Cl)cc3)CC2=O)cc1 (stereo unspecified)	80.7% (inactive)
CCn1c2ccccc2c2cc(NC(=O)C(=O)NCC3CCCO3)ccc21 (stereo unspecified)	77.6% (inactive)
CSc1nc(C)c(C(=O)Nc2ccccc2)c(-c2ccco2)c1C#N	88.8% (inactive)

SMILES	viability
Cn1c(=NC(=O)c2ccco2)sc2ccccc21	101% (inactive)
Cc1ccc(C(=O)OCC(=O)c2c[nH]c3ccccc23)cc1NC(=O)c1ccco1	84% (inactive)
CC[C@@]12C(=O)N(c3ccc(OC)cc3)C(=O)N1[C@H](c1ccc(Cl)cc1)[C@@H]1C(=O)N(C3CCCCC3)C(=O)[C@@H]12	83.2% (inactive)
CCOC(=O)c1sc2nc(C)[nH]c(=O)c2c1C	74.5% (inactive)
CCOC(=O)c1sc2nc(COC(=O)c3c(F)cccc3F)[nH]c(=O)c2c1C	81.5% (inactive)
Cc1nn(Cc2ccc(F)cc2)c(C)c1NC(=O)c1cnn2c1NC(c1ccccc1)CC2C(F)(F)F (stereo unspecified)	89.7% (inactive)
CCN(c1cc(C)cc(C)c1)S(=O)(=O)c1nnc(NC(=O)C(C)C)s1	71.8% (inactive)
Cc1ccc(S(=O)(=O)N2CCN(C)CC2)cc1-c1nnc2c3ccccc3c(C)nn12	90.2% (inactive)
O=C(c1ccc(Br)o1)N1CCN(c2ccc3nnc(-c4ccccc4)n3n2)CC1	79.8% (inactive)
COc1ccc(C(=O)O/N=C2\C(=O)N(C)c3ccccc32)cc1	95.8% (inactive)
N#Cc1cc(Cl)c(N2CCOCC2)cc1C#N	79.7% (inactive)
O=C(O)CSc1cn(Cc2ccccc2)c2ccccc12	94% (inactive)
O=C(Nc1cc(Cl)cc(Cl)c1)c1ccc(Cn2c(=O)[nH]c3ccsc3c2=O)cc1	102% (inactive)
CC1CCN(C(=O)Cn2c(=O)n(-c3ccc(F)cc3)c(=O)c3sccc32)CC1	115% (inactive)
COc1ccc(S(=O)(=O)NC(C)(C)C)cc1-c1nnc2c3ccccc3c(C)nn12	119% (inactive)
O=C1c2cccnc2C(Nc2ccc(Cl)cc2)N1Cc1cccs1 (stereo unspecified)	103% (inactive)
Cn1ncc(Cl)c1C(=O)Nc1ccc(Cl)cn1	80% (inactive)
O=C(Nc1ccc2c(c1)CCC2)c1ccc(F)cc1	89.2% (inactive)
COc1ccccc1C(=O)NCCNc1nc2cc(C)cc(C)c2cc1C#N	83.7% (inactive)
CN(C)c1ccc(C2CC(c3cccc(NS(C)(=O)=O)c3)=NN2C(=O)c2ccccc2)cc1 (stereo unspecified)	75.5% (inactive)
CCc1cccc2c(C(=O)COC(=O)c3ccccc3)c[nH]c12	95.7% (inactive)
CCc1nn(CCCC(=O)NCc2ccccc2Br)c(=O)c2cc3occc3n12	94.9% (inactive)

SMILES	viability
Cc1ccc(CNc2ccc([N+](=O)[O-])cc2C(N)=O)cc1	71.8% (inactive)
CC(C)Cc1nc2n[nH]c(N)c2c2c1CCC2	81.1% (inactive)
COc1ccc(CN2C(=O)c3cccnc3C2Nc2cc(Cl)c(OC)cc2OC)cc1 (stereo unspecified)	97.6% (inactive)
CC(Oc1ccccc1F)C(=O)Nc1ccc2ccccc2c1 (stereo unspecified)	88.9% (inactive)
COc1cc(OC)cc(C(=O)NCCNc2nc3cc(C)cc(C)c3cc2C#N)c1	81.1% (inactive)
O=C1c2cccnc2C(Nc2ccccc2)N1Cc1ccco1 (stereo unspecified)	130% (inactive)
Cc1cc(C)c2c(c1)c(C)cc1nnc(SCC(=O)NCc3ccco3)n12	92.6% (inactive)
CS(=O)(=O)N1CCC(Oc2ccccc2C(=O)N2CCN(CC3CC3)CC2)CC1	83% (inactive)
COc1ccc(NC2c3ccccc3C(=O)N2Cc2ccccc2Cl)cc1OC (stereo unspecified)	72.8% (inactive)
COc1cc(NC2c3ccccc3C(=O)N2Cc2ccc3c(c2)OCO3)cc(OC)c1OC (stereo unspecified)	101% (inactive)
CCN(CC)S(=O)(=O)c1cc(C(=O)c2nccn2C)ccc1Cl	73% (inactive)
Cc1ccc(C2C3CSCC=C3C(C#N)=C(N)C2(C#N)C#N)cc1 (stereo unspecified)	73% (inactive)
O=C(CSc1ccc2ccccc2c1)NC1CCCc2ccccc21 (stereo unspecified)	104% (inactive)
CCC1CCc2c(sc(NC(C)=O)c2C#N)C1 (stereo unspecified)	72.8% (inactive)
COCCNC(=S)N1CCc2cc(OC)c(OC)cc2C1COc1cc(C)cc(C)c1 (stereo unspecified)	89.2% (inactive)
Cc1c(-c2ccccc2)c(=O)oc2ccc(O)cc12	102% (inactive)
O=C(CCn1c(=O)c2sccc2n(Cc2cc(=O)n3ccccc3n2)c1=O)NCc1ccco1	90.2% (inactive)
O=C(CCCn1c(=O)c2sccc2n(Cc2cc(=O)n3ccccc3n2)c1=O)NCc1ccco1	105% (inactive)
